# Measured values from PubChem BioAssay (Tox21).
# A number with no mark means an inactive call. Records with an inconclusive call do not appear. A call without a number means that no potency is given here. Active and inactive are the calls of the source. Unless noted, calls come from the whole dose curve; as a rule, active = well fitted curve in the direction sought with a large enough effect in the repeat runs; inconclusive = weak or mixed curves; inactive = no such curve, though single readings can be large; an effect the other way counts as inactive or inconclusive.
# Tests used:
# [1] = Human pregnane X receptor (PXR) small molecule agonists, qHTS cell viability counter screen (AID 1346977); note: nearly all actives have a fitted effect of over 50% in size; note: potency is the fitted concentration of half-maximal effect
# Outline: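 PXR-Luc HepG2, 2,000 cells/well, 5% charcoal-stripped FBS; 5hr settle; cpd 24hr, 37C/5% CO2; CellTiter-Fluor at 23hr, read 1hr later (fluorescence).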
# [2] = Caspase-3/7 induction in HepG2 cells by small molecules, qHTS assay (AID 1346978); note: nearly all actives have a fitted effect of over 15% in size
# Outline: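 Caspase-3/7 induction was measured by Caspase-Glo 3/7 luminescence (30 min, room temperature) after a 17 hr compound exposure of wild-type HepG2 cells seeded at 2,000 per well and pre-incubated 5 hr.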
# [3] = Caspase-3/7 induction in CHO-K1 cells by small molecules, qHTS cell viability counter screen (AID 1346979); note: nearly all actives have a fitted effect of over 35% in size; note: potency is the fitted concentration of half-maximal effect
# Outline: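 Cells (CHO-K1, wild type) are plated at 1,500 per well and incubated 5hr. Test compounds in DMSO are then pinned in, followed by 16hr at 37C and 5% CO2. Viability is read by CellTiter-Fluor fluorescence after 1hr.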
# [4] = Caspase-3/7 induction in CHO-K1 cells by small molecules, qHTS assay (AID 1346980); note: nearly all actives have a fitted effect of over 15% in size
# Outline: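 Luminescent Caspase-Glo 3/7 read (30min, room temperature) quantified apoptosis induction. Cells were wild-type CHO-K1, treated with compound for 17hr at 37 C and 5% CO2.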
# [5] = Caspase-3/7 induction in HepG2 cells by small molecules, qHTS cell viability counter screen (AID 1346981); note: nearly all actives have a fitted effect of over 30% in size; note: potency is the fitted concentration of half-maximal effect
# Outline: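 Wild-type HepG2 cells, 2,000/well, settled 5 hr at 37 C, 5% CO2 before compound addition. Viability read by CellTiter-Fluor fluorescence, reagent added after 16 hr compound exposure, then 1 hr at 37C, in the same wells as the caspase read.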
# [6] = target: Nuclear receptor subfamily 1 group I member 2 (Homo sapiens) (UniProt O75469); test: Human pregnane X receptor (PXR) small molecule agonists, qHTS assay (AID 1346982); note: nearly all actives have a fitted effect of over 35% in size; note: potency is the fitted concentration of half-maximal effect
# Chain of Nuclear receptor subfamily 1 group I member 2 (Homo sapiens) (O75469 whole entry, looked up): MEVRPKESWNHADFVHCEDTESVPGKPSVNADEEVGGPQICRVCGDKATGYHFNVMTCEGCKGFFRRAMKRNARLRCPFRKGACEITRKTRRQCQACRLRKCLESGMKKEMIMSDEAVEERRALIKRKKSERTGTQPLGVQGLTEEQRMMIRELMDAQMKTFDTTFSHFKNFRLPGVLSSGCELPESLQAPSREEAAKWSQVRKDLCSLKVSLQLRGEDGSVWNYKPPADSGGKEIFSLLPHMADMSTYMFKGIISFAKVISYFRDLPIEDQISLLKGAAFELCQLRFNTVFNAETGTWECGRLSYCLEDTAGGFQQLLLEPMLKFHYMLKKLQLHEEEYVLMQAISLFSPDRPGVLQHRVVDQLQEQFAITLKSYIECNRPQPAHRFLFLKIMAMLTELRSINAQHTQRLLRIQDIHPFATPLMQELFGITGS
# Outline: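 PXR-Luc HepG2 reporter cells (CYP3A4-driven luciferase) in 5% charcoal-stripped FBS medium, plated 5 h before compound addition, then treated 24 h at 37C. Luciferase read by ONE-Glo luminescence after 30 min at room temperature.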
# [7] = target: Nuclear receptor subfamily 1 group I member 2 (Rattus norvegicus) (UniProt Q9R1A7); test: Rat pregnane X receptor (rPXR) activation by small molecules, qHTS assay (AID 1346983); settings: rPXR luciferase reporter cells, One-Glo luminescence, 24 h; max activation: stronger effect = higher value; note: nearly all actives have a fitted effect of over 20% in size
# Chain of Nuclear receptor subfamily 1 group I member 2 (Rattus norvegicus) (Q9R1A7 whole entry, looked up): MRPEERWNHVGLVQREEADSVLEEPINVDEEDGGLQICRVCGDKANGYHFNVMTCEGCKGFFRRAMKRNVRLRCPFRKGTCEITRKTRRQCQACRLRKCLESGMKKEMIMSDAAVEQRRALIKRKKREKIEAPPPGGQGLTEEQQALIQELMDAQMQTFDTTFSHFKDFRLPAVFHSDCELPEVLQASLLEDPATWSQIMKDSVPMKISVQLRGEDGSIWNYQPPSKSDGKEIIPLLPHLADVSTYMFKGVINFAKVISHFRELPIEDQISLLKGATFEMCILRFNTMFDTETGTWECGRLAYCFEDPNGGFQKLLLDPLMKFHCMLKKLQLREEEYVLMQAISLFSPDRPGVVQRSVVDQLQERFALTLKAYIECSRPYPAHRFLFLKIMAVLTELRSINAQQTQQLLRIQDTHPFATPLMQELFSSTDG
# Outline: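 Luminescent readout (One-Glo luciferase, 30 min room temperature) followed 24 hr compound treatment at 37 C of rPXR cells plated 2,000 per well and preincubated 5hr; qHTS format with compounds delivered in DMSO.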
# [8] = target: Nuclear receptor subfamily 1 group I member 2 (Homo sapiens) (UniProt O75469); test: CYP3A4 induction through human pregnane X receptor (PXR) by small molecules, qHTS assay (AID 1346984); note: nearly all actives have a fitted effect of over 40% in size
# Outline: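 DPX-2 HepG2 cells carrying a PXR response element and CYP3A4-promoter luciferase construct, treated with compounds 24 hr at 37C. Then P450-Glo CYP3A4 Luciferin-IPA substrate (3uM final) for 3 hr at 37C, One-Glo added, luminescence read.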
# [9] = target: Nuclear receptor subfamily 1 group I member 2 (Homo sapiens) (UniProt O75469); test: Human pregnane X receptor (PXR) activation by small molecules, qHTS assay (AID 1346985); note: nearly all actives have a fitted effect of over 40% in size; note: potency is the fitted concentration of half-maximal effect
# Outline: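 DPX-2 cells (HepG2 co-transfected with a PXR response element and a CYP3A4-promoter luciferase construct) were seeded at 2,000 per well, rested 5 hr at 37C, then exposed to DMSO-dissolved compounds for 24 hr. Activation was read as luciferase luminescence.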
# [10] = target: Acetylcholinesterase (Homo sapiens) (UniProt P22303); test: Acetylcholinesterase (AChE) small molecule antagonists: colormetric cell-based qHTS assay (AID 1347395; calls by dose curve; note: nearly all actives have a fitted effect of over 30% in size)
# Outline: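 Colorimetric read-out: DTNB detects thiocholine released when cellular AChE in SH-SY5Y cells hydrolyses acetylthiocholine. Cells attached overnight, received compound for 30 min at 37 C, then substrate mix for 90 min at 37 C.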
# [11] = target: Acetylcholinesterase (Homo sapiens) (UniProt P22303); test: Acetylcholinesterase (AChE) small molecule antagonists: enzyme-based qHTS assay (AID 1347397; calls by dose curve; note: nearly all actives have a fitted effect of over 55% in size); settings: Potency: AChE enzyme activity inhibition
# Outline: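 Absorbance-based detection of thiocholine with DTNB served as the read-out. Recombinant human AChE was exposed to compound for 30 min at RT before a 10 min RT incubation with acetylthiocholine.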
# [12] = target: Acetylcholinesterase (Homo sapiens) (UniProt P22303); test: Acetylcholinesterase (AChE) small molecule antagonists: fluorescence cell-based qHTS assay (AID 1347398; calls by dose curve; note: nearly all actives have a fitted effect of over 50% in size); settings: Potency: AChE activity
# Outline: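 Fluorimetric cell-based assay: intact SH-SY5Y cells, 30 min compound preincubation at 37 C, acetylthiocholine substrate with thiol probe Thiolite Green, 40 min RT development, fluorescence 490/520 nm.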
# [13] = target: Acetylcholinesterase (Homo sapiens) (UniProt P22303); test: Acetylcholinesterase (AChE) small molecule antagonists: enzyme-based qHTS assay with human liver microsomes (AID 1347399; calls by dose curve; note: nearly all actives have a fitted effect of over 60% in size); settings: Potency: qHTS inhibition
# Outline: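 Recombinant human AChE (50 mU/mL in the enzyme mix) and human liver microsomes (0.25 mg/mL final) were preincubated with compound and NADPH (0.25 mg/mL final) for 30 min at 37 C. Acetylthiocholine/DTNB was then added; thiocholine was read colorimetrically after 10 min at room temperature.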
# [14] = target: Cytochrome P450 2C9 (Homo sapiens) (UniProt P11712); test: Cytochrome P450 Family 2 Subfamily C Member 9 (CYP2C9) small molecule antagonists: luciferase reporter qHTS assay (AID 1671198); note: nearly all actives have a fitted effect of over 50% in size; note: potency is the fitted concentration of half-maximal effect
# Chain of Cytochrome P450 2C9 (Homo sapiens) (P11712 whole entry, looked up): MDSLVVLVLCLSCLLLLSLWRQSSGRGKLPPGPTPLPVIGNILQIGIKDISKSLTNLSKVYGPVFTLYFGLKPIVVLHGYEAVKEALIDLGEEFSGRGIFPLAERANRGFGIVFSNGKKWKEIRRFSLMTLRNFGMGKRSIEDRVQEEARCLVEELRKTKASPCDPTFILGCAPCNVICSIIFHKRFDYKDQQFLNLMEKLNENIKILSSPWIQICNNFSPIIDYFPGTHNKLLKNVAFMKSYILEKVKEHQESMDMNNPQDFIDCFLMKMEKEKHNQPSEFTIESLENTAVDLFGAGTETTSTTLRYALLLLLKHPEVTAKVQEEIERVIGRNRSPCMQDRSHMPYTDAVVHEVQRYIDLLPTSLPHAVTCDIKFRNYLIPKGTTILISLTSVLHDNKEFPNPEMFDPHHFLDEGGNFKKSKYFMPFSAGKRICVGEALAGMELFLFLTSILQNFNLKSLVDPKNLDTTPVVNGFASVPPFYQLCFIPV
# Outline: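 Enzyme-substrate mix preincubated with compound 10 min at room temperature; reaction started with NADPH regeneration solution, 1 h 37C. Luminescent luciferin product read after 20 min detection reagent.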
# [15] = target: Cytochrome P450 1A2 (Homo sapiens) (UniProt P05177); test: Cytochrome P450 Family 1 Subfamily A Member 2 (CYP1A2) small molecule antagonists: luciferase reporter qHTS assay (AID 1671199); note: nearly all actives have a fitted effect of over 50% in size; note: potency is the fitted concentration of half-maximal effect
# Chain of Cytochrome P450 1A2 (Homo sapiens) (P05177 whole entry, looked up): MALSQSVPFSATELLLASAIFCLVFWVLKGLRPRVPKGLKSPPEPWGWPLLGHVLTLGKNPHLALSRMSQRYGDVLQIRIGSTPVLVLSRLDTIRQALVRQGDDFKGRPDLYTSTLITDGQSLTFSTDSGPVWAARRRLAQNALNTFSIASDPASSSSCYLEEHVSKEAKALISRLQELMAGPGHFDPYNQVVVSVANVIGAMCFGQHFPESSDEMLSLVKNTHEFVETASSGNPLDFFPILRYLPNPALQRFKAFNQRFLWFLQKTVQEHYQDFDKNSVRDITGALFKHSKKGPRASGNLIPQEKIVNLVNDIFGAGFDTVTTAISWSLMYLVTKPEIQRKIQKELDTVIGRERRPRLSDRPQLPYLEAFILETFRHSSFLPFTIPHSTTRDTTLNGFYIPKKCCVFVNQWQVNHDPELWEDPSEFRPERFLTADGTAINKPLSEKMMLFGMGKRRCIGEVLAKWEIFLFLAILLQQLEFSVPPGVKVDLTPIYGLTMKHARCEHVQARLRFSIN
# Outline: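 P450-Glo CYP1A2 enzyme–proluciferin substrate mix with compound 10 min at room temperature, then NADPH regeneration 1 h at room temperature. Luciferin detection reagent added, luminescence read after 20 min; furafylline positive control.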
# [16] = target: Cytochrome P450 3A4 (Homo sapiens) (UniProt P08684); test: Cytochrome P450 Family 3 Subfamily A Member 4 (CYP3A4) small molecule antagonists: luciferase reporter qHTS assay (AID 1671201); note: nearly all actives have a fitted effect of over 50% in size; note: potency is the fitted concentration of half-maximal effect
# Chain of Cytochrome P450 3A4 (Homo sapiens) (P08684 whole entry, looked up): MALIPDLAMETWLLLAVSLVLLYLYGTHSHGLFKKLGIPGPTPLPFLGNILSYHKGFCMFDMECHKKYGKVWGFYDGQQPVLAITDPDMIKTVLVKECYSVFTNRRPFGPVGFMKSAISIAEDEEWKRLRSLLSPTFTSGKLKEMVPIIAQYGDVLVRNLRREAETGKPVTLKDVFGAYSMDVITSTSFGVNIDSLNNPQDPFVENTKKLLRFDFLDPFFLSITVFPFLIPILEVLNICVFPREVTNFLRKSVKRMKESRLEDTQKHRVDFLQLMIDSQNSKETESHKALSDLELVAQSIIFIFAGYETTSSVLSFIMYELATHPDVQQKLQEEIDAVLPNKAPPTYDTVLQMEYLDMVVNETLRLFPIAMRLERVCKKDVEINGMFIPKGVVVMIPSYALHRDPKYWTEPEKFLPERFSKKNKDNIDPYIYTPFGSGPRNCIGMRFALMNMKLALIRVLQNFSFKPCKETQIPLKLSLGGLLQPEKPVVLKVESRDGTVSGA
# Outline: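 Compounds in DMSO were pin-transferred onto CYP3A4 enzyme-substrate mix and held 10 min at room temperature. NADPH regenerating solution started the reaction for 1 h; luciferin detection reagent stopped it, and luminescence was read after 20 min.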
# [17] = target: Cytochrome P450 2D6 (Homo sapiens) (UniProt P10635); test: Cytochrome P450 Family 2 Subfamily D Member 6 (CYP2D6) small molecule antagonists: luciferase reporter qHTS assay (AID 1671196); note: nearly all actives have a fitted effect of over 50% in size; note: potency is the fitted concentration of half-maximal effect
# Chain of Cytochrome P450 2D6 (Homo sapiens) (P10635 whole entry, looked up): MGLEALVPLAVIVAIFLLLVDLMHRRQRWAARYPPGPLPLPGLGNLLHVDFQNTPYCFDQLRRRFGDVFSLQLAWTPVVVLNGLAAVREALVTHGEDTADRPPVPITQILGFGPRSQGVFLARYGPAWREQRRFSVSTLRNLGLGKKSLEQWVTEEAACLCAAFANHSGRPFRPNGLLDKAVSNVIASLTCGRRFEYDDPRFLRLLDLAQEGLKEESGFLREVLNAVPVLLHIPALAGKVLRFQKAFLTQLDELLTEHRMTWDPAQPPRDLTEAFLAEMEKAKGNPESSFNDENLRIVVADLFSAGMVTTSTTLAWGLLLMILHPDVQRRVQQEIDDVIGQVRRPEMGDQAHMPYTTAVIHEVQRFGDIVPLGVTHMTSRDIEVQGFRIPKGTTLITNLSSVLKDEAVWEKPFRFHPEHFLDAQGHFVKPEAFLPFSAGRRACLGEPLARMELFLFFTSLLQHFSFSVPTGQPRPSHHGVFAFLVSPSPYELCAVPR
# Outline: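 Cell-free P450-Glo system: CYP2D6 with proluciferin substrate was pre-incubated with compound for 10 min, then reacted with NADPH regeneration for 1 h at room temperature. Luciferin product was detected after 20 min, and data were reported as relative luminescence units.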
# [18] = target: Cytochrome P450 2C19 (Homo sapiens) (UniProt P33261); test: Cytochrome P450 Family 2 Subfamily C Member 19 (CYP2C19) small molecule antagonists: luciferase reporter qHTS assay (AID 1671197); note: nearly all actives have a fitted effect of over 65% in size; note: potency is the fitted concentration of half-maximal effect
# Chain of Cytochrome P450 2C19 (Homo sapiens) (P33261 whole entry, looked up): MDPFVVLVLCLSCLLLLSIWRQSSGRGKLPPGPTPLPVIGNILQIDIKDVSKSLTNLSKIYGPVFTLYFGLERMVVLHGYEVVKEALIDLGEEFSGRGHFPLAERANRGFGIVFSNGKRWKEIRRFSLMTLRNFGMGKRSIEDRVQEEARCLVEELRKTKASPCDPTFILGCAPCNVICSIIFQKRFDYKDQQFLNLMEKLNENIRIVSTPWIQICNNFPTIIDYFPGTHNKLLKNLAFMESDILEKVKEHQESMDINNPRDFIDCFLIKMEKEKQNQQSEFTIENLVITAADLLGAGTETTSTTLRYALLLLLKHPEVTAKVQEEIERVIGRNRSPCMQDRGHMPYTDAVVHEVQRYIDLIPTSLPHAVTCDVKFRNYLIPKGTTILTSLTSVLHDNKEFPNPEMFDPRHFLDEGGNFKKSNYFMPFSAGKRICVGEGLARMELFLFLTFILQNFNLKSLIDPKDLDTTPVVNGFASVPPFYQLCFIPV
# Outline: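 Enzyme-substrate mix with proluciferin substrate (P450-Glo CYP2C19 system) preincubated with compounds 10 min at room temperature; NADPH regeneration solution added, 37C for 1 h; detection reagent stops reaction, luminescence read after 20 min. Ketoconazole positive control.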
# [19] = target: Voltage-gated inwardly rectifying potassium channel KCNH2 (Homo sapiens) (UniProt Q12809); test: Human Ether-a-go-go-Related Gene (hERG) channel small molecule antagonists: fluorescence cell-based qHTS assay (AID 1671200)
# Chain of Voltage-gated inwardly rectifying potassium channel KCNH2 (Homo sapiens) (Q12809 whole entry, looked up): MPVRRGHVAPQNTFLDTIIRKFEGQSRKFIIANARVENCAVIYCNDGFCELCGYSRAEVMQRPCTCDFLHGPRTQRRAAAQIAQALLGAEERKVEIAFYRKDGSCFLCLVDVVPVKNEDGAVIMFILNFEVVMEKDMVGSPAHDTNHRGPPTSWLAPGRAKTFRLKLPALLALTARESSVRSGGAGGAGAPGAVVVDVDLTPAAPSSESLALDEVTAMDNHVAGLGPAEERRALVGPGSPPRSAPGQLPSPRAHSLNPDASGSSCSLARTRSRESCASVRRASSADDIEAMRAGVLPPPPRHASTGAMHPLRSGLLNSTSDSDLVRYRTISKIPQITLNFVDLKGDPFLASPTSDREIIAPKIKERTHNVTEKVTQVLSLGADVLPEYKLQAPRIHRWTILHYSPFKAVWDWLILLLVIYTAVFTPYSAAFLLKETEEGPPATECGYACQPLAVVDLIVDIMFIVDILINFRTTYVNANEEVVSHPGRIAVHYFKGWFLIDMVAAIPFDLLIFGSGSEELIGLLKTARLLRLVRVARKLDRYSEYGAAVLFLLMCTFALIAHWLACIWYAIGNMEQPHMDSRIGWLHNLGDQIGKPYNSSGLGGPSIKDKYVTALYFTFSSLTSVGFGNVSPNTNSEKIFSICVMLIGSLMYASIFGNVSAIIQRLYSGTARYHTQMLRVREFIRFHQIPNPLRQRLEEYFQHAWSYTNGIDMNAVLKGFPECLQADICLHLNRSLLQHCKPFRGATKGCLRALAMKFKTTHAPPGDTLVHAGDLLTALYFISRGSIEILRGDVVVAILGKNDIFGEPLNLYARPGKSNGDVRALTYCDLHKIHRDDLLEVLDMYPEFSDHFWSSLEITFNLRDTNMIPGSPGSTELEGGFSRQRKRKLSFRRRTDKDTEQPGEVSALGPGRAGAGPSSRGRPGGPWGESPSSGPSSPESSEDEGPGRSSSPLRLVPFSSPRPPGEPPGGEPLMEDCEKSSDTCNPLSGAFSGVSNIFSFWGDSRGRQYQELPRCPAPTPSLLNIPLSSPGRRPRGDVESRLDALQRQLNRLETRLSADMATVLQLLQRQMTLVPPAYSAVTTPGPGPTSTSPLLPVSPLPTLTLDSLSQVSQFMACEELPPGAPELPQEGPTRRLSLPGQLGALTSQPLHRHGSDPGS
# Outline: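 Channel function was assessed by thallium flux. Cells seeded the previous day and kept at 37 C took up FluxOR II dye over 1 h in the dark at room temperature, then sat another 10 min before stimulation.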
SMILES,Potency [1],Potency [2],Potency [3],Potency [4],Potency [5],Potency [6],max activation [7],Potency [8],Potency [9],Potency [10],Potency [11],Potency [12],Potency [13],Potency [14],Potency [15],Potency [16],Potency [17],Potency [18],Potency [19]
C[C@H]1CCC[C@H](O)CCCCCc2cc(O)cc(O)c2C(=O)O1,48.9 µM (active),inactive,61.6 µM (active),inactive,54.9 µM (active),7.75 µM (active),-2.62%,inactive,12.6 µM (active),inactive,inactive,inactive,inactive,31.9 µM (active),35.8 µM (active),0.715 µM (active),,,
CC1CCCCC1NC(=O)Nc1ccccc1 (stereo not drawn),inactive,inactive,inactive,inactive,inactive,24.3 µM (active),,,,inactive,inactive,inactive,inactive,35.6 µM (active),31.7 µM (active),11.2 µM (active),71 µM (active),11.2 µM (active),inactive
O=C(O)c1ccc2[nH]cc(CCCCN3CC=C(c4ccccc4)CC3)c2c1,inactive,inactive,inactive,inactive,inactive,inactive,-0.864%,inactive,inactive,inactive,inactive,inactive,inactive,inactive,,inactive,12.3 µM (active),inactive,inactive
ClCC(Cl)(Cl)Cl,inactive,inactive,inactive,inactive,inactive,inactive,,,,inactive,inactive,inactive,inactive,inactive,inactive,inactive,inactive,inactive,inactive
OC(c1ccccc1)(c1ccccc1)C1CCNCC1,inactive,inactive,inactive,inactive,inactive,inactive,-4.65%,inactive,inactive,inactive,inactive,inactive,inactive,inactive,,inactive,12.3 µM (active),4.36 µM (active),
CN1C(=S)CN=C(c2ccccc2)c2cc(Cl)ccc21,inactive,inactive,inactive,inactive,inactive,26.6 µM (active),-0.756%,,14.1 µM (active),inactive,inactive,inactive,inactive,17.4 µM (active),,,inactive,21.9 µM (active),inactive
C[C@@H]1CN(C2CCC(C#N)(c3ccc(F)cc3)CC2)CC[C@]1(C(=O)O)c1ccccc1 (stereo partly drawn),inactive,inactive,inactive,inactive,inactive,inactive,-1.37%,inactive,inactive,inactive,inactive,inactive,inactive,inactive,inactive,inactive,1.55 µM (active),,
CC(C)CC(N(C)C)C1(c2ccc(Cl)cc2)CCC1 (stereo not drawn),inactive,inactive,inactive,inactive,inactive,inactive,-2.56%,inactive,inactive,,,,,inactive,inactive,,4.36 µM (active),,
